The campaign covered roughly 59,000 compounds. About 30 (0.05%) were called active. This is one part of a sample in which actives are shown more often than they occur. Rule as the data show it: active = max dye-equivalent concentration above about 11 nM; inconclusive = between about 1.1 nM and that limit; inactive = weaker than that.

A short description of the assay: qHTS Assay for Spectroscopic Profiling in Rhodamine Spectral Region. As to conditions: Rhodamine-region fluorescence, 547/598 nm, Tris buffer; hits give high values. From the text:
NIH Molecular Libraries Screening Centers Network [MLSCN] NIH Chemical Genomics Center [NCGC] […] Occasionally, the artifactual effect may originate from the compound#s own spectral or other biophysical properties which generally tend to track its assay concentration. Pre-screening/profiling the library with respect to the compounds# spectral properties should help one exclude false positives early on. While the most informative fluorescent profiling data set is obtained by performing a full excitation and emission scan of each well by using a monochromator-based plate reader, such an approach is practical only on a very limited scale as scanning each well requires long time. An alternative approach, applied here, is to perform plate reader scans using selected excitation and emission wavelength pairs to generate a multidimensional relational database that correlates compound concentration and the respective relative fluorescence intensity at a given wavelength set. A standard curve of rhodamine present on each plate as six-point concentration series, was used to compute a normalized fluorescence response, termed dye-equivalent concentration, for each compound at each concentration.
NCGC Assay Protocol Summary: Buffer: 100 mM Tris buffer, pH 8.0 Dye standard plate: The wells in columns 1 through 4 of a Kalypsys polypropylene 1536-well compound plate were filled with standard solutions of fluorophore corresponding to the spectral region of interest. Solutions of rhodamine were placed in the following wells: E1, F1: 3 mM, E2, F2: 300 uM, E3, F3: 30 uM, E4, F4: zero (DMSO), G1, H1: 3 uM, G2, H2: […], G3, H3: 300 nM, G4, H4: zero (DMSO). Assay Steps: Six uL of buffer were dispensed to 1536-well Greiner black plates. Compounds and dye standards (23 nL) were transferred via Kalypsys PinTool. The plates were incubated for 15 min at room temperature, and then read on ViewLux (Perkin-Elmer) High-throughput CCD imager using 547 nm and 598 nm excitation and emission filter set. Keywords: NIH Roadmap, MLSCN, MLI, MLSMR, qHTS, NCGC, Rhodamine , Fluorescent Profiling.
As to `Cn1c(=O)cc(OCCCC(=O)N2CCN(Cc3ccc4c(c3)OCO4)CC2)c2ccccc21`, the max dye-equivalent concentration result was “inactive”. In the case of `COc1ccc(CNC(=O)c2c(C)cc(=O)oc2C)cc1OC`, the max dye-equivalent concentration entry was “inactive”.

Take `Brc1ccc(Nc2c3c(nc4ncnn24)CCC3)cc1`: the max dye-equivalent concentration entry was “inactive”.

In the case of `Cc1ccc2c(c1)c1ncn(CCC3=CCCCC3)c(=O)c1n2C`, the max dye-equivalent concentration result was “inactive”. Consider `CC1Cc2ccccc2N1C(=O)CSc1nc2ccccc2o1` (stereo not given), for which the max dye-equivalent concentration entry was “inactive”.

For the compound `CCNc1ncc2ncc(=O)n(Cc3cccc(OC)c3)c2n1`, the max dye-equivalent concentration entry was “inactive”. For the compound `CC(C)C(c1nnnn1CCc1ccccc1)N1CCN(C(=O)c2ccco2)CC1` (stereo not given), the max dye-equivalent concentration result is “inactive”.

In the case of `Cc1cc(=O)n2nc(N3CCCC3C(=O)NCCCN3CC(C)CC(C)C3)sc2n1` (stereo not given), the max dye-equivalent concentration result is “inactive”. In the case of `CCOc1nc(-c2ccc(OC)cc2)ccc1-c1noc(-c2cc(OC)c(OC)c(OC)c2)n1` it was “inactive”; in that of `Cn1c(=S)c2[nH]c(SCCCc3ccccc3)nc2n(C)c1=O`, “inactive”; in that of `Cc1cccc(N=C2NC(=O)CS2)c1C`, “inactive”.

Regarding `Cc1ccc2nc(CC(=O)c3ccc4ccccc4c3)c(=O)[nH]c2c1`, the max dye-equivalent concentration entry was “inactive”. Then `CCOC(=O)C1CCCN(Cc2nc(N)nc(Nc3ccc(C)cc3)n2)C1` (stereo not given), with “inactive”.

In the case of `O=c1c(-c2ccc(F)cc2)nc2cnc(N3CCOCC3)nc2n1-c1ccccc1`, the max dye-equivalent concentration entry was “inactive”.

For the compound `Cc1ccc(CN2C(=O)CCC2C(=O)NCCCN2CCCCC2C)cc1` (stereo not given), the max dye-equivalent concentration result is “inactive”.

As for `O=C(O)c1c(Br)c(Br)c(Br)c(Br)c1C1c2ccc(O)cc2Oc2cc(O)ccc21`, the max dye-equivalent concentration is 11 nM (active).

Turning to `CCN(CC)c1ccc(C(=O)OCC(=O)c2ccco2)cc1`, the max dye-equivalent concentration result was “inactive”. With `CCc1cccc2c3c([nH]c12)C(CC)(CC(=O)O)OCC3` (stereo not given), the max dye-equivalent concentration result was “inactive”. Consider `CC1CCCN(C(=O)Cn2c(=O)oc3ccccc32)C1` (stereo not given), for which the max dye-equivalent concentration result was “inactive”. With `C=CCc1cccc2cc(C(=O)N3CCN(C(=O)OCC)CC3)c(=O)oc12`, the max dye-equivalent concentration result is “inactive”. In the case of `CCN(CC)c1ccc2cc(C(=O)O)c(=O)oc2c1`, the max dye-equivalent concentration result is “inactive”. With `COCCOC(=O)C1=C(C)Nc2nc(C)nn2C1c1ccccc1` (stereo not given), the max dye-equivalent concentration entry was “inactive”. For `Cc1cccc(N2CCN(C(=O)C3CCN(S(=O)(=O)c4cnc[nH]4)CC3)CC2)c1C`, the max dye-equivalent concentration result was “inactive”. `CN(C)c1ncc2nc(-c3ccc(F)cc3)c(=O)n(Cc3ccc(F)cc3)c2n1`: the max dye-equivalent concentration result was “inactive”. In the case of `Nc1nnnn1/N=C/c1cccs1` it was “inactive”; in that of `COc1cc(Cl)c(C)cc1NC(=O)CSc1nnc(-c2cccnc2)n1Cc1ccco1`, “inactive”; in that of `Nc1nc(N)c2[nH]c(CNc3ccc(C(=O)O)cc3)nc2n1`, “inactive”. In the case of `C/C(=N\O)C1(C)N(O)C(C)(C)C(c2ccc(Br)cc2)=[N+]1[O-]` (stereo not given) it was “inactive”. Turning to `COC(=O)NC1(C(F)(F)F)NC(=O)N(C2CCCCC2)C1=O` (stereo not given), the max dye-equivalent concentration entry was “inactive”.

`CCc1ccccc1NC(=O)CSc1nnc([C@@H](NC(=O)OC(C)(C)C)C(C)C)o1`: the max dye-equivalent concentration result is “inactive”. Turning to `Cc1ccc(CC2CC(=O)N(c3ccc4c(c3)OCCO4)C2=O)cc1` (stereo not given), the max dye-equivalent concentration result is “inactive”. Consider `C[C@H](CCC(=O)O)[C@H]1CC[C@@H]2[C@H]3CC[C@H]4C[C@H](O)CC[C@@]4(C)[C@@H]3CC[C@@]21C`, for which the max dye-equivalent concentration result is “inactive”. In the case of `CCC(C(=O)Nc1ncccn1)(C(F)(F)F)C(F)(F)F`, the max dye-equivalent concentration entry was “inactive”. In the case of `COc1ccc(CCNC(=O)CN2CCC(n3nnc4cc(F)ccc43)CC2)cc1OC` it was “inactive”. In the case of `C[C@]1(O)CC[C@H]2[C@H]3CC=C4N5CCN=C5CC[C@@]4(C)[C@H]3CC[C@@]21C` it was “inactive”; in that of `COc1ccc(S(=O)(=O)NC2(C(F)(F)F)N=C3SCCN3C2=O)cc1` (stereo not given), “inactive”.

Turning to `O=c1[nH]c(-c2cccs2)nc2ccccc12`, the max dye-equivalent concentration result is “inactive”. Consider `Cc1[nH]c(N)nc(=S)c1CCCNc1ccccc1`, for which the max dye-equivalent concentration result was “inactive”. For `CCN(CCCNC(=O)C1CCN(S(=O)(=O)c2cnc[nH]2)CC1)c1ccccc1`, the max dye-equivalent concentration entry was “inactive”. On to `CCOc1ccc(CN(Cc2ccco2)C(c2cccs2)c2nnnn2C(C)(C)C)cc1` (stereo not given), for which the max dye-equivalent concentration result is “inactive”.

For the compound `CN(c1ccc(C(=O)N2CCc3ccccc3C2)cc1)S(C)(=O)=O`, the max dye-equivalent concentration result is “inactive”. In the case of `CCOC(=O)c1c(C)c(C(=O)NCCc2ccc(S(N)(=O)=O)cc2)c(C)n1CC` it was “inactive”; in that of `Cc1ccc(/C(=C/CN2CCCC2)c2ccccn2)cc1`, “inactive”; in that of `COc1ccc2oc(=O)c(C(=O)N3CCN(c4ccccc4F)CC3)cc2c1`, “inactive”. Take `O=C(CN1CCN(c2ccccn2)CC1)NCc1cccs1`: the max dye-equivalent concentration entry was “inactive”. With `CC1=Nn2c(nnc2-c2ccccc2)SC1`, the max dye-equivalent concentration result was “inactive”. In the case of `CCN(CC)CCNC(=O)C1c2ccccc2C(=O)N(C)C1c1cn(C)c2ccccc12` (stereo not given) it was “inactive”. For the compound `COc1ccc2c(c1)CCc1c(C(=O)N3CCCC3)noc1-2`, the max dye-equivalent concentration result was “inactive”. On to `COc1ccc(CC(=O)Nc2nc3n(n2)C(c2ccccc2)CC(=O)N3)cc1OC` (stereo not given), for which the max dye-equivalent concentration entry is “inactive”. Consider `CCC(c1nnnn1Cc1ccccc1)N(Cc1cc2cc(OC)ccc2[nH]c1=O)CC1CCCO1` (stereo not given), for which the max dye-equivalent concentration entry is “inactive”. As to `Cc1noc(C)c1-c1cc(NCc2cccnc2)ncn1`, the max dye-equivalent concentration result is “inactive”. `O=C(c1cc(C(F)(F)F)cc(C(F)(F)F)c1)N1CCC2(CCCN(c3ccccn3)C2)CC1`: the max dye-equivalent concentration result is “inactive”. In the case of `CS(=O)(=O)N1CCC2(CC1)CN(c1ccncc1)C2` it was “inactive”.

For the compound `C/C(O)=C\c1nc(=O)c2c(C)cc(C)nc2n1-c1ccccc1`, the max dye-equivalent concentration entry is “inactive”. Turning to `CC1(C)CC(O)C(CCC(O)c2ccccc2)C(C)(C)N1` (stereo not given), the max dye-equivalent concentration result is “inactive”. As for `CC(=O)OCc1cc2cc(C)ccc2[nH]c1=O`, the max dye-equivalent concentration entry is “inactive”.

On to `CCOC(=O)CN1CC23C=CC(O2)C(C(=O)Nc2ccc(F)cc2)C3C1=O` (stereo not given), for which the max dye-equivalent concentration result is “inactive”. In the case of `O=C(COc1ccc(F)cc1)N(CC1=CCS(=O)(=O)C1)c1ccccc1`, the max dye-equivalent concentration entry was “inactive”. Regarding `O=C(Nc1ccc(NC(=O)c2cccs2)cn1)c1ccco1`, the max dye-equivalent concentration entry was “inactive”.

Regarding `CCCn1c(SCC(=O)Nc2cccc(C(=O)OCC)c2)nnc1-c1ccoc1C`, the max dye-equivalent concentration entry was “inactive”.

For the compound `COc1ccc(Cl)cc1S(=O)(=O)N1CCN(CC(=O)C(C)(C)C)CC1`, the max dye-equivalent concentration result is “inactive”. In the case of `O=C(OCC(O)C(O)COC(=O)c1ccccc1)c1ccccc1` (stereo not given) it was “inactive”. As for `O=C(O)[C@@H](O)Cc1ccccn1`, the max dye-equivalent concentration result is “inactive”.

Consider `COc1ccc(CC(=O)n2nc(-c3cccnc3)nc2N)cc1`, for which the max dye-equivalent concentration entry was “inactive”. In the case of `O=C(NCc1ccco1)c1sc2cccc(F)c2c1Cl` it was “inactive”; in that of `COc1ccc(S(=O)(=O)N2CCCC2)c(C)c1C`, “inactive”. For `COc1ccc(N=Cc2c(O)[nH]c3ccccc23)cc1OC`, the max dye-equivalent concentration entry is “inactive”.

`CCCCc1nccn1CCn1ccnc1CCCC`: the max dye-equivalent concentration entry is “inactive”. As for `CC1=NCCN1S(=O)(=O)c1ccc(Br)c(C)c1`, the max dye-equivalent concentration entry was “inactive”. For `Cc1ccc(C)c(S(=O)(=O)N2CC(=O)Nc3ccccc32)c1`, the max dye-equivalent concentration result was “inactive”.

(Values after PubChem BioAssay AID594 (National Center for Advancing Translational Sciences (NCATS), 2007).)
